Measurements: PubChem BioAssay
Calls of active or inactive are those of the source.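 How the source made its calls: active means normalized viability below 100% at a tested concentration; inactive means the rest.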

Experiment: ovarian cancer cell viability with rucaparib, profiling panel, oncology-focused library, rucaparib conditional (AID 1508598)
Settings: patient-derived ovarian cancer cells, CellTiter-Glo viability, 144 h; at 0.000305 µM; OCI-C5x cells; without rucaparib; hits give low values

SMILES	viability
O=c1[nH]c(=O)n([C@@H]2C[C@H](O)[C@@H](CO)O2)cc1F	119% (inactive)
COc1cccc2c1C(=O)c1c(O)c3c(c(O)c1C2=O)C[C@@](O)(C(C)=O)C[C@H]3O[C@H]1C[C@H](N)[C@H](O)[C@H](C)O1	110% (inactive)
C[C@]12CC[C@H]3c4ccc(O)cc4CC[C@H]3[C@@H]1CC[C@H]2O	130% (inactive)
CC1=C(/C=C/C(C)=C\C=C\C(C)=C/C(=O)O)C(C)(C)CCC1	108% (inactive)
CC(C)CC(CC(=O)NO)C(=O)N[C@@H](Cc1ccc2ccccc2c1)C(=O)N[C@@H](C)C(=O)NCCN (stereo partly specified)	120% (inactive)
COc1cccc2c1C(=O)c1c(O)c3c(c(O)c1C2=O)C[C@@](O)(C(=O)CO)C[C@H]3O[C@H]1C[C@H](N)[C@@H](O)[C@H](C)O1	108% (inactive)
COc1ccc(C2=N[C@H](c3ccc(Cl)cc3)[C@@H](c3ccc(Cl)cc3)N2C(=O)N2CCNC(=O)C2)c(OC(C)C)c1	103% (inactive)
CO[C@H]1C[C@H]2CC[C@@H](C)[C@@](O)(O2)C(=O)C(=O)N2CCCC[C@H]2C(=O)O[C@H]([C@H](C)C[C@@H]2CC[C@H](OC(=O)C(C)(CO)CO)[C@H](OC)C2)CC(=O)[C@H](C)/C=C(\C)[C@@H](O)[C@@H](OC)C(=O)[C@H](C)C[C@H](C)/C=C/C=C/C=C/1C	93.2% (active)
O=C(O)c1cc(I)ccc1NC(=O)[C@H](Cc1ccccc1)NCc1ccccc1	116% (inactive)
Nc1ncn([C@@H]2O[C@H](CO)[C@@H](O)[C@@H]2O)c(=O)n1	128% (inactive)
CO[C@H]1C[C@@H]2CC[C@@H](C)[C@@](O)(O2)C(=O)C(=O)N2CCCC[C@H]2C(=O)O[C@H]([C@H](C)C[C@@H]2CC[C@@H](O)[C@H](OC)C2)CC(=O)[C@H](C)/C=C(\C)[C@@H](O)[C@H](OC)C(=O)[C@H](C)C[C@H](C)/C=C/C=C/C=C/1C	111% (inactive)
CC(=O)OCC(=O)[C@]1(O)[C@H](C)C[C@H]2[C@@H]3CCC4=CC(=O)C=C[C@]4(C)[C@]3(F)[C@H](O)C[C@@]21C	119% (inactive)
CC[C@]1(O)C[C@@H]2CN(CCc3c([nH]c4ccccc34)[C@@](C(=O)OC)(c3cc4c(cc3OC)N(C=O)[C@H]3[C@@](O)(C(=O)OC)[C@H](OC(C)=O)[C@]5(CC)C=CCN6CC[C@@]43[C@@H]65)C2)C1	110% (inactive)
C[C@@]12CC[C@H]3c4ccc(O)cc4C[C@@H](CCCCCCCCCS(=O)CCCC(F)(F)C(F)(F)F)[C@H]3[C@@H]1CC[C@@H]2O (stereo partly specified)	99.5% (active)
CC(=O)O[C@@]1(C(C)=O)CC[C@H]2[C@@H]3C[C@H](C)C4=CC(=O)CC[C@]4(C)[C@@H]3CC[C@@]21C	122% (inactive)
CC(=O)O[C@]12CO[C@@H]1C[C@H](O)[C@]1(C)C(=O)[C@H](O)C3=C(C)[C@H](OC(=O)[C@H](O)[C@@H](NC(=O)OC(C)(C)C)c4ccccc4)C[C@](O)([C@H](OC(=O)c4ccccc4)C21)C3(C)C (stereo partly specified)	115% (inactive)
CCC1=CC2CN(C1)Cc1c([nH]c3ccccc13)[C@@](C(=O)OC)(c1cc3c(cc1OC)N(C)[C@H]1[C@@](O)(C(=O)OC)[C@H](OC(C)=O)[C@]4(CC)C=CCN5CC[C@@]31[C@H]54)C2 (stereo partly specified)	106% (inactive)
CC(=O)O[C@H]1C(=O)[C@@]2(C)C([C@H](OC(=O)c3ccccc3)[C@]3(O)C[C@H](OC(=O)[C@H](O)[C@@H](NC(=O)c4ccccc4)c4ccccc4)C(C)=C1C3(C)C)[C@]1(OC(C)=O)CO[C@@H]1C[C@H]2O (stereo partly specified)	129% (inactive)

Same assay, conditions: patient-derived ovarian cancer cells, CellTiter-Glo viability, 144 h; at 0.000305 µM; OCI-P5x cells; with rucaparib 20 µM; hits give low values; 100% = cells with rucaparib alone

SMILES	viability
O=c1[nH]c(=O)n([C@@H]2C[C@H](O)[C@@H](CO)O2)cc1F	67.7% (active)
COc1cccc2c1C(=O)c1c(O)c3c(c(O)c1C2=O)C[C@@](O)(C(C)=O)C[C@H]3O[C@H]1C[C@H](N)[C@H](O)[C@H](C)O1	110% (inactive)
C[C@]12CC[C@H]3c4ccc(O)cc4CC[C@H]3[C@@H]1CC[C@H]2O	103% (inactive)
CC1=C(/C=C/C(C)=C\C=C\C(C)=C/C(=O)O)C(C)(C)CCC1	94.7% (active)
CC(C)CC(CC(=O)NO)C(=O)N[C@@H](Cc1ccc2ccccc2c1)C(=O)N[C@@H](C)C(=O)NCCN (stereo partly specified)	90.2% (active)
COc1cccc2c1C(=O)c1c(O)c3c(c(O)c1C2=O)C[C@@](O)(C(=O)CO)C[C@H]3O[C@H]1C[C@H](N)[C@@H](O)[C@H](C)O1	107% (inactive)
COc1ccc(C2=N[C@H](c3ccc(Cl)cc3)[C@@H](c3ccc(Cl)cc3)N2C(=O)N2CCNC(=O)C2)c(OC(C)C)c1	88.9% (active)
CO[C@H]1C[C@H]2CC[C@@H](C)[C@@](O)(O2)C(=O)C(=O)N2CCCC[C@H]2C(=O)O[C@H]([C@H](C)C[C@@H]2CC[C@H](OC(=O)C(C)(CO)CO)[C@H](OC)C2)CC(=O)[C@H](C)/C=C(\C)[C@@H](O)[C@@H](OC)C(=O)[C@H](C)C[C@H](C)/C=C/C=C/C=C/1C	85% (active)
O=C(O)c1cc(I)ccc1NC(=O)[C@H](Cc1ccccc1)NCc1ccccc1	98.3% (active)
Nc1ncn([C@@H]2O[C@H](CO)[C@@H](O)[C@@H]2O)c(=O)n1	103% (inactive)
CO[C@H]1C[C@@H]2CC[C@@H](C)[C@@](O)(O2)C(=O)C(=O)N2CCCC[C@H]2C(=O)O[C@H]([C@H](C)C[C@@H]2CC[C@@H](O)[C@H](OC)C2)CC(=O)[C@H](C)/C=C(\C)[C@@H](O)[C@H](OC)C(=O)[C@H](C)C[C@H](C)/C=C/C=C/C=C/1C	87.8% (active)
CC(=O)OCC(=O)[C@]1(O)[C@H](C)C[C@H]2[C@@H]3CCC4=CC(=O)C=C[C@]4(C)[C@]3(F)[C@H](O)C[C@@]21C	107% (inactive)
CC[C@]1(O)C[C@@H]2CN(CCc3c([nH]c4ccccc34)[C@@](C(=O)OC)(c3cc4c(cc3OC)N(C=O)[C@H]3[C@@](O)(C(=O)OC)[C@H](OC(C)=O)[C@]5(CC)C=CCN6CC[C@@]43[C@@H]65)C2)C1	91.7% (active)
C[C@@]12CC[C@H]3c4ccc(O)cc4C[C@@H](CCCCCCCCCS(=O)CCCC(F)(F)C(F)(F)F)[C@H]3[C@@H]1CC[C@@H]2O (stereo partly specified)	110% (inactive)
CC(=O)O[C@@]1(C(C)=O)CC[C@H]2[C@@H]3C[C@H](C)C4=CC(=O)CC[C@]4(C)[C@@H]3CC[C@@]21C	94.9% (active)
CC(=O)O[C@]12CO[C@@H]1C[C@H](O)[C@]1(C)C(=O)[C@H](O)C3=C(C)[C@H](OC(=O)[C@H](O)[C@@H](NC(=O)OC(C)(C)C)c4ccccc4)C[C@](O)([C@H](OC(=O)c4ccccc4)C21)C3(C)C (stereo partly specified)	120% (inactive)
CCC1=CC2CN(C1)Cc1c([nH]c3ccccc13)[C@@](C(=O)OC)(c1cc3c(cc1OC)N(C)[C@H]1[C@@](O)(C(=O)OC)[C@H](OC(C)=O)[C@]4(CC)C=CCN5CC[C@@]31[C@H]54)C2 (stereo partly specified)	1.99% (active)
CC(=O)O[C@H]1C(=O)[C@@]2(C)C([C@H](OC(=O)c3ccccc3)[C@]3(O)C[C@H](OC(=O)[C@H](O)[C@@H](NC(=O)c4ccccc4)c4ccccc4)C(C)=C1C3(C)C)[C@]1(OC(C)=O)CO[C@@H]1C[C@H]2O (stereo partly specified)	125% (inactive)
